From PubChem BioAssay (NCATS)
Values joined by “and” are separate entries in the source; they are usually repeats but may differ in a detail not shown here. Identical values can stand only once. Results filed as inconclusive are left out. Entries that show only a call come without a potency. Active and inactive are the calls of the source. Unless noted, the call rests on the fitted dose curve; in most records, active means well fitted curve in the direction sought with a large enough effect; inconclusive means small, poorly fitted or top-dose-only effect, or another doubt; inactive means no such curve, though single readings can be large; an effect the other way counts as inactive or inconclusive.

Legend:
[1] = biological target: Beta-2 adrenergic receptor (Homo sapiens) (UniProt P07550); assay: qHTS validation assay of beta-arrestin-biased ligands of beta2-adrenergic receptor (AID 485366)
Sequence of Beta-2 adrenergic receptor (Homo sapiens) (P07550 whole entry, looked up): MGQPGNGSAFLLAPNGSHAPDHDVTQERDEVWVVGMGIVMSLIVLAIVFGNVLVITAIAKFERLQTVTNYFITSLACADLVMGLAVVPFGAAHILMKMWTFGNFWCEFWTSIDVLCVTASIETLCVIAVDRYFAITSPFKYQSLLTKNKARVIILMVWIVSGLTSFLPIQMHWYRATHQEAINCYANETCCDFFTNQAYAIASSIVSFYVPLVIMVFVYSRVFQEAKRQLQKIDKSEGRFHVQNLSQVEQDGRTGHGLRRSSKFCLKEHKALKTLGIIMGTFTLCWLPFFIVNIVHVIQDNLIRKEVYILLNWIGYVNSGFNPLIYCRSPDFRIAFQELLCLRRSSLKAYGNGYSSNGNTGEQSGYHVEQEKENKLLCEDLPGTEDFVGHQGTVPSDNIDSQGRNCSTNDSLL
How it was run: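 Compound series up to 46 microM applied to beta2-AR/beta-arrestin Tango cells, 18 hr, 37 degrees C, 5% CO2. Read-out: tTA-driven luciferase luminescence, converted to %Activity; concentration-response curves assigned curve classes.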

[2] = Quantitative high throughput screen for delayed death inhibitors of the malarial parasite plastid, 96 hour incubation (AID 488745); further: series mostly up to about 29 µM; nearly all actives have a fitted effect of over 70% in size
How it was run: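 Two-generation (96 h) exposure of luciferase-reporter P. falciparum in erythrocytes, 2% hematocrit, 0.1% parasitemia final, 37 C, 5% CO2, RPMI 1640 with 0.5% Albumax. Growth inhibition scored by reduced luminescence.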

[3] = Quantitative high throughput screen for delayed death inhibitors of the malarial parasite plastid, 48 hour incubation (AID 488752); further: nearly all actives have a fitted effect of over 65% in size
How it was run: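 Cultures: infected erythrocytes at final 2% hematocrit and 0.1% parasitemia in Albumax-supplemented RPMI. Parasites express integrated firefly luciferase. Incubation with compound lasts 48 h before luminescent detection of remaining reporter activity.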

[4] = biological target: Thioredoxin reductase 1, cytoplasmic (Rattus norvegicus) (UniProt O89049); assay: qHTS Assay for Substrates of Mammalian Selenoprotein Thioredoxin Reductase 1 (TrxR1) (AID 488772);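 further: series mostly up to about 57 µM; a drop in NADPH fluorescence below the no-compound background marks a TrxR1 substrate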
Sequence of Thioredoxin reductase 1, cytoplasmic (Rattus norvegicus) (O89049 whole entry, looked up): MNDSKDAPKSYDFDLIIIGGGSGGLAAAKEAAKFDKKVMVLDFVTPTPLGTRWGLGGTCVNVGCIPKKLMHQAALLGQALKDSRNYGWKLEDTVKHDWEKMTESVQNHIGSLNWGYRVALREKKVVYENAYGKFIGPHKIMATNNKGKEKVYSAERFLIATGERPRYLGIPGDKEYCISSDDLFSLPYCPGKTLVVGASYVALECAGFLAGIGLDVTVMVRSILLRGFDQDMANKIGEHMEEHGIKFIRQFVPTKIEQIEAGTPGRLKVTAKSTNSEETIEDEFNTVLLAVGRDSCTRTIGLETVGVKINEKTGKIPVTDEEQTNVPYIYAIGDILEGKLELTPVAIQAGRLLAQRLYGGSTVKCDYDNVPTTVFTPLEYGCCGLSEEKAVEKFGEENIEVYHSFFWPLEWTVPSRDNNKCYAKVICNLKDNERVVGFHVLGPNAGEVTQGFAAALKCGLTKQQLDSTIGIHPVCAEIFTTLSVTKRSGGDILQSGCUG
How it was run: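 In this dual-purpose format, potential substrates are identified from the first fluorescence read after selenite addition, not from the 8-minute delta. Rat enzyme is preincubated with NADPH and then with compound at ~22 deg C.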

[5] = biological target: Thioredoxin reductase 1, cytoplasmic (Rattus norvegicus) (UniProt O89049); assay: qHTS Assay for Inhibitors of Mammalian Selenoprotein Thioredoxin Reductase 1 (TrxR1) (AID 488773); conditions: Potency: inhibition;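 further: drop in NADPH fluorescence over an 8 min run after selenite addition; series mostly up to about 57 µM; nearly all actives have a fitted effect of over 40% in size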
How it was run: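 Inhibition is scored from the loss of NADPH fluorescence between first and last reads of an 8-min kinetic run. Selenite (400 uM) was the substrate, added after 15 min compound preincubation at room temperature.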

[6] = biological target: Flap endonuclease 1 (Homo sapiens) (UniProt P39748); assay: qHTS Validation Assay for the Inhibitors of Human Flap endonuclease 1 (FEN1) (AID 488816)
Sequence of Flap endonuclease 1 (Homo sapiens) (P39748 whole entry, looked up): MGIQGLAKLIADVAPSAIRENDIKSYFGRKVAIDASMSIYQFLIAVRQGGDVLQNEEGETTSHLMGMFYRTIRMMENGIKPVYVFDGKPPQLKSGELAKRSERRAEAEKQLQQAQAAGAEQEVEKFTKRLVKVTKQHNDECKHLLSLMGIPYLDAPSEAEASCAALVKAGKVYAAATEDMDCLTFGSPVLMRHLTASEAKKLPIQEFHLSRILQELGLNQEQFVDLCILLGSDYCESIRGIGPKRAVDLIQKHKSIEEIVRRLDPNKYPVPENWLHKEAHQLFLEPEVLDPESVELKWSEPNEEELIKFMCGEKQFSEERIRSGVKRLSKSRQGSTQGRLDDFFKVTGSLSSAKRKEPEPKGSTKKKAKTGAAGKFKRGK
How it was run: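 qHTS format: compounds and 10 nM FEN1 incubated 15 min at room temperature before adding 50 nM substrate. Cleavage followed by reads at 0 and 15 min; normalized data fitted to a four-parameter Hill curve.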

[7] = biological target: M-phase phosphoprotein 8 (Homo sapiens) (UniProt Q99549); assay: qHTS Validation Assay for Inhibitors for MPP8 Chromodomain Interactions with Methylated Histone Tails (AID 488949);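 further: AlphaScreen signal from MPP8 chromodomain bound to biotinylated H3K9me3 peptide; top concentration of the series differs between compounds; nearly all actives have a fitted effect of over 55% in size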
How it was run: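 AlphaScreen read-out: streptavidin donor and nickel chelate acceptor beads (final 10 ug/mL), 30 min in the dark at RT. Complex of 50 nM MPP8 and 50 nM b-H3(1-18)K9me3 peptide had been exposed to compounds for 30 min beforehand.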

[8] = biological target: Chromobox protein homolog 1 (Homo sapiens) (UniProt P83916); assay: qHTS Validation Assay for Inhibitors of HP1-beta Chromodomain Interactions with Methylated Histone Tails (AID 488953);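 further: loss of AlphaScreen luminescence from HP1-beta binding biotinylated H3K9me3 peptide; series mostly up to about 110 µM; nearly all actives have a fitted effect of over 50% in size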
Sequence of Chromobox protein homolog 1 (Homo sapiens) (P83916 whole entry, looked up): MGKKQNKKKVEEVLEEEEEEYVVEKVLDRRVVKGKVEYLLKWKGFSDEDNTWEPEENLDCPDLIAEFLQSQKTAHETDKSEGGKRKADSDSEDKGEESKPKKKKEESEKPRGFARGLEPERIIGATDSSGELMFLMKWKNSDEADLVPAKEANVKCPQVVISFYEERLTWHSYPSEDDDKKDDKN
How it was run: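 Compounds pinned into a preassembled complex of HP1-beta and trimethyl-K9 histone H3(1-18) biotin peptide (50 nM each; PBS pH 7.4, 0.01% Tween-20). After 30 min, bead-based AlphaScreen detection followed.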

[9] = biological target: Methanococcus maripaludis chaperonin (MmCpn) (UniProt Q6LX38); assay: High-Throughput Screening for Modulators of Cytosolic Chaperonin Activity: MmCpn Primary Screen (AID 488978);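 further: 50 nM MmCpn enzyme hydrolysing 30 µM ATP at 37 °C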
Sequence of Methanococcus maripaludis chaperonin (MmCpn) (Q6LX38 1-543): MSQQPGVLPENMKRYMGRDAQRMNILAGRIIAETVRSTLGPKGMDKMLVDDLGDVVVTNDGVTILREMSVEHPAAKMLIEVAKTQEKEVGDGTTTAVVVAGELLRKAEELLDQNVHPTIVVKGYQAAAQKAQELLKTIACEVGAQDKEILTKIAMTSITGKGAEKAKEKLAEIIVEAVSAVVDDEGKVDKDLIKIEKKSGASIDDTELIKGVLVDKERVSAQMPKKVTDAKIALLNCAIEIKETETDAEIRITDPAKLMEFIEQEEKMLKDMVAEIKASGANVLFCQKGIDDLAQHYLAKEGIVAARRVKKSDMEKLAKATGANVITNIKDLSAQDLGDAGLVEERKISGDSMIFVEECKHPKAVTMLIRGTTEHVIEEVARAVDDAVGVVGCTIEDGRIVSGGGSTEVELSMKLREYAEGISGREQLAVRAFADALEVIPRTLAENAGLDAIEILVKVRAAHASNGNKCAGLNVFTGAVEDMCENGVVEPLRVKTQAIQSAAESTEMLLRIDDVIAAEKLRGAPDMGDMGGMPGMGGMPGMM
How it was run: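 ADP formation read by HTRF Transcreener, 665/590 nm emission after 320 nm excitation. Enzyme: archaeal chaperonin at 50 nM final; substrate ATP 30 uM final; 10 min, 37C, after 5 min compound preincubation at RT.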

[10] = biological target: Transient receptor potential cation channel subfamily V member 1 (Homo sapiens) (UniProt Q8NER1); assay: HTS Assay for Compounds that Act as Enhancers of the Vanilloid Receptor 1 (AID 488979)
How it was run: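 Calcium influx kinetics via Fluo-8 (480/520 nm) in TRPV1-expressing cells, 2000/well cultured overnight at 35.5C. Compound-alone read 3 min (agonist phase), followed by EC20 capsaicin challenge for 2 min (enhancer phase).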

[11] = biological target: Thyrotropin receptor (Homo sapiens) (UniProt P16473); assay: qHTS Assay for Antagonists of the Thyroid Stimulating Hormone Receptor (AID 488980); further: series mostly up to about 58 µM
How it was run: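 TSHR-HEK293 cells; 70 uM RO 20-1724 PDE inhibitor; compound + EC80 TSH (4 nM final); anti-cAMP cryptate antibody/cAMP-d2 in lysis buffer, 30 min RT; HTRF 665/620 nm read.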

[12] = biological target: D(1A) dopamine receptor (Homo sapiens) (UniProt P21728); assay: HTS Assay for Allosteric Agonists of the Human D1 Dopamine Receptor: Primary Screen for Agonists (AID 488981)
Sequence of D(1A) dopamine receptor (Homo sapiens) (P21728 whole entry, looked up): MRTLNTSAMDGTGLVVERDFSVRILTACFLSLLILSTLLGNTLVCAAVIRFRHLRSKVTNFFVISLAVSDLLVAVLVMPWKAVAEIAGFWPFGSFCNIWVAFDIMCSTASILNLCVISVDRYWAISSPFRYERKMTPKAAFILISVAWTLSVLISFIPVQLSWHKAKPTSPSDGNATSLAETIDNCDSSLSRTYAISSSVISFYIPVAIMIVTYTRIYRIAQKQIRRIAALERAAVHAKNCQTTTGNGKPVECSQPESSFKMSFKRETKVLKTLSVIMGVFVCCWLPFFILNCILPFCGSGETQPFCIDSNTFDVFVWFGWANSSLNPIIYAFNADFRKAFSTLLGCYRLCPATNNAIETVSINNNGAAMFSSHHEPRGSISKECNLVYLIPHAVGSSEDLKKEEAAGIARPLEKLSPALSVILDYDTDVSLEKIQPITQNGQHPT
How it was run: (§1)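 Calcium flux in an inducible, force-coupled HEK293 Trex D1 line (overnight at 30 C): agonist mode is the 180 s kinetic read after compound; potentiator mode is the following 180 s read after dopamine at EC20.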

[13] = biological target: D(1A) dopamine receptor (Homo sapiens) (UniProt P21728); assay: HTS Assay for Allosteric Agonists of the Human D1 Dopamine Receptor: Primary Screen for Potentiators (AID 488982)
How it was run: as §1

[14] = biological target: D(1A) dopamine receptor (Homo sapiens) (UniProt P21728); assay: HTS Assay for Allosteric Agonists of the Human D1 Dopamine Receptor: Primary Screen for Antagonists (AID 488983);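 further: calcium flux response to an EC80 dopamine challenge measured with no-wash dye; nearly all actives have a fitted effect of over 65% in size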
How it was run: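 In this primary screen, compounds are applied to calcium-dye-loaded HEK293 T-REx cells with force-coupled D1 expression induced overnight at 30 C. An EC80 of dopamine follows the 180 s compound phase, and calcium is monitored for a further 180 s.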

[15] = biological target: ATP-dependent 6-phosphofructokinase (Trypanosoma brucei brucei) (UniProt O15648); assay: qHTS Assay to Find Inhibitors of T. brucei phosphofructokinase: hit validation (AID 492961);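 further: luminescence reports ADP formed as PFK phosphorylates fructose-6-phosphate with ATP; series mostly up to about 51 µM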
How it was run: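 ADP-Glo luminescence read-out of ADP formed by 1.25 nM PFK from 0.1 mM ATP and 0.5 mM F6P (TEA pH 8.0, 45 min, RT). Compounds titrated; activity normalized to no-enzyme and full-enzyme controls.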

[16] = Validation screen for small molecules that induce genotoxicity in human embryonic kidney (HEK293T) cells expressing luciferase-tagged ELG1 (AID 493106)
How it was run: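 In this validation screen, increased ELG1-luciferase signal flags compounds causing genetic stress. HEK293T reporter cells are treated 16 hr (37 °C, 5% CO2), developed with ONE-Glo for 30 min at room temperature, and imaged on a CCD-based reader.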

[17] = biological target: ATPase family AAA domain-containing protein 5 (Homo sapiens) (UniProt Q96QE3); assay: Validation screen for small molecules that inhibit ELG1-dependent DNA repair in human embryonic kidney (HEK293T) cells expressing luciferase-tagged ELG1 (AID 493107); further: nearly all actives have a fitted effect of over 70% in size; further: potency means the concentration at half of the fitted maximal effect
Sequence of ATPase family AAA domain-containing protein 5 (Homo sapiens) (Q96QE3 whole entry, looked up, the tested form may be a part): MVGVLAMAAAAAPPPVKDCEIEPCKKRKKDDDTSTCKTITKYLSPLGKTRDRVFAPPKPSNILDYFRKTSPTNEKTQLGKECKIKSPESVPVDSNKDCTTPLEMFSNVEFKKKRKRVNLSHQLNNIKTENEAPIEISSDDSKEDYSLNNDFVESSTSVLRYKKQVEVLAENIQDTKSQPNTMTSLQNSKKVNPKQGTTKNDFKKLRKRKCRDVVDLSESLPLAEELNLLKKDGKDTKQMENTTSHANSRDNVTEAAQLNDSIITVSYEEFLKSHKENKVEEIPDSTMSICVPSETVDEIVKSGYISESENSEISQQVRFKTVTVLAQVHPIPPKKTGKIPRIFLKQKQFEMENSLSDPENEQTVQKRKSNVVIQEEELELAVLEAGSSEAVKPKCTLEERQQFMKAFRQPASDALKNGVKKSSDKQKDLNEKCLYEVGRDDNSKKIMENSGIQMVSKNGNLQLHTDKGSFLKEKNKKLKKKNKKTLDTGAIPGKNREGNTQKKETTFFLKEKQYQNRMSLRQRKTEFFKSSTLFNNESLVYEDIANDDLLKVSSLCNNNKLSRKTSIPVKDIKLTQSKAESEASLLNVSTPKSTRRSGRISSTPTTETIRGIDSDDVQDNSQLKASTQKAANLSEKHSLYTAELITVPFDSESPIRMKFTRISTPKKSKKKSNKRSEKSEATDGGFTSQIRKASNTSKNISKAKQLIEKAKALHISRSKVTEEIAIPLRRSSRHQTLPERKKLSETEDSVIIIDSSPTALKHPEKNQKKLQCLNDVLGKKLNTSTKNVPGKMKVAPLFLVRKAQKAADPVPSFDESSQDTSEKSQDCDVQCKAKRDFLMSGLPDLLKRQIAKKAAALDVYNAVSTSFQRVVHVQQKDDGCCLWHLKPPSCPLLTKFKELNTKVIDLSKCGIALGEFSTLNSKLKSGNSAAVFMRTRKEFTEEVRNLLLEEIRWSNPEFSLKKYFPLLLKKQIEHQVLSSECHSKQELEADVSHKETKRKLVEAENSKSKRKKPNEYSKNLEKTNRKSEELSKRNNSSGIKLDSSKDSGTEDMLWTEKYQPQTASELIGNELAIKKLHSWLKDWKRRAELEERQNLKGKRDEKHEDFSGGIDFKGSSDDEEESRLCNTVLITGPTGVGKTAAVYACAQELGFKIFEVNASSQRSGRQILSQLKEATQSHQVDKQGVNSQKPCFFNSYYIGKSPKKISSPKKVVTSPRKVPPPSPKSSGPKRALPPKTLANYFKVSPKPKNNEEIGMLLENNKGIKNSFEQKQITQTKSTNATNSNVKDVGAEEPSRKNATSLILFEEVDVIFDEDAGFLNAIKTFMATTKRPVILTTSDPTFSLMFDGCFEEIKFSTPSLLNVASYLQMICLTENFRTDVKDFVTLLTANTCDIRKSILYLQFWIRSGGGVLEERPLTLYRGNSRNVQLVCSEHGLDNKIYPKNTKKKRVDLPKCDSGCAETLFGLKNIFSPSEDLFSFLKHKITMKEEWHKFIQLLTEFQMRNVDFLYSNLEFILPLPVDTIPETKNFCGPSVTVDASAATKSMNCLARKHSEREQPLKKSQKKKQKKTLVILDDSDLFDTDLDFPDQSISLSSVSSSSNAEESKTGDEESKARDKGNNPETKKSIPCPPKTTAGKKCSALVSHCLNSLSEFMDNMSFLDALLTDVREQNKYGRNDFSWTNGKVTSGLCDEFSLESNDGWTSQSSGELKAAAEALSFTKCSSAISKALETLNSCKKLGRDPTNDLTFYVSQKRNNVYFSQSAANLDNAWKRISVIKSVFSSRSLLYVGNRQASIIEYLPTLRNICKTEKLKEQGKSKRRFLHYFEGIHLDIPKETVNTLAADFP
How it was run: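 Compounds reducing 5-fluorouridine-driven ELG1-luciferase signal in HEK293T cells were scored; exposure lasted 16 hr at 37 °C with luminescence detected via ONE-Glo.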

[18] = biological target: Thyrotropin-releasing hormone receptor (Homo sapiens) (UniProt P34981); assay: qHTS for Small Molecule Agonists and Allosteric Enhancers of Human TRH Receptor: Validation Screen for Agonists (AID 493127;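 active means calcium activation more than 3 SD above the typical response in the agonist read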;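 further: intracellular calcium rise by fluo-8 fluorescence before TRH EC20 addition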); conditions: TRH receptor agonist cell assay; at 2 µM; stronger effect = higher value
Sequence of Thyrotropin-releasing hormone receptor (Homo sapiens) (P34981 whole entry, looked up): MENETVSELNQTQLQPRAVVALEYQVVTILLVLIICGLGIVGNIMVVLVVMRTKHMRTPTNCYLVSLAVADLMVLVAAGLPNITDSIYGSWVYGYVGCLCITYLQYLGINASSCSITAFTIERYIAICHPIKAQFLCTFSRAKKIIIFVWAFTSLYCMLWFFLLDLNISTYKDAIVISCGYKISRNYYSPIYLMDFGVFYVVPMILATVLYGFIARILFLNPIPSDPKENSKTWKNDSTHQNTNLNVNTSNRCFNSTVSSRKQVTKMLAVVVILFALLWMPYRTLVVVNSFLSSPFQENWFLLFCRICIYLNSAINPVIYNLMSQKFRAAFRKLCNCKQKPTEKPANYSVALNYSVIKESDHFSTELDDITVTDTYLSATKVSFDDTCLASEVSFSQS
How it was run: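 Kinetic fluorescence assay of agonist-induced calcium release: overnight-plated TRHR cells, room-temperature fluo-8 loading, baseline then compound addition with per-second reads.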

[19] = Nrf2 qHTS screen for inhibitors: Validation (AID 493153; active means well fitted inhibition curve with a large enough effect in the main read-out, with a control signal flat, not every such curve was filed as active); conditions: viability change: measured here: cytotoxicity max response
How it was run: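 In this counterscreened reporter format, each well gives two signals: CellTiter-Fluor fluorescence for cytotoxicity and ARE-luciferase luminescence for Nrf2 function. A549 ARE_Fluc cells in 5% FBS OPTI-MEM were exposed to compound titrations for 18-24 h.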

SMILES	outcome [1]	Potency [2]	Potency [3]	outcome [4]	Potency [5]	Potency [6]	Potency [7]	Potency [8]	outcome [9]	outcome [10]	outcome [11]	Potency [12]	outcome [13]	Potency [14]	Potency [15]	outcome [16]	Potency [17]	activation [18]	outcome [19]	viability change [19]
C=CCN1CC[C@]23CCCCC2[C@H]1Cc1ccc(O)cc13 (some centres not stated)	inactive	inactive	inactive	inactive	inactive	inactive	inactive	inactive	inactive	inactive	inactive	inactive	inactive	inactive	inactive	inactive	inactive	2% (inactive)	inactive	-5%
CS(=N)(=O)CC[C@H](N)C(=O)O (some centres not stated)	inactive	inactive	inactive	inactive	inactive	inactive	inactive		inactive	inactive	inactive	inactive	inactive	inactive		inactive	inactive	0.312% (inactive)	inactive	3.11%
COc1ccc2c(c[n+](C)c3c4cc5c(cc4ccc23)OCO5)c1OC	inactive	inactive		inactive	inactive		inactive		inactive	inactive	inactive	inactive	inactive	inactive		inactive	inactive	0.625% (inactive)		
O=C(O)Cc1cnc[nH]1	inactive	inactive	inactive	inactive	inactive	inactive	inactive		inactive	inactive	inactive	inactive	inactive	inactive		inactive	inactive	0.875% (inactive)	inactive	-0.284%
CCCCc1ccc(C(=O)O)nc1	inactive	inactive	inactive	inactive	inactive	inactive	inactive	inactive	inactive	inactive	inactive	inactive	inactive	inactive		inactive	inactive	1.25% (inactive)		
NCc1cc(=O)[nH]o1	inactive	inactive	inactive	inactive	inactive	inactive	inactive	inactive	inactive	inactive	inactive	inactive	inactive	inactive		inactive	inactive	-4.19% (inactive)	inactive	4.87%
NCCc1c[nH]c2ccccc12	inactive	inactive	inactive	inactive	inactive	inactive	inactive	inactive	inactive	inactive	inactive	inactive		inactive		inactive		-0.438% (inactive)	inactive	-0.0651%
Cn1cnc(CCN)c1	inactive	inactive	inactive	inactive	inactive	inactive	inactive	inactive	inactive	inactive	inactive	inactive	inactive	inactive		inactive	inactive	0.562% (inactive)	inactive	-10.2%
O=C1CCCN1CC#CCN1CCCC1	inactive	inactive	inactive	inactive	inactive	inactive	inactive	inactive	inactive	inactive	inactive	inactive		inactive		inactive	inactive	3.06% (inactive)	inactive	3.92%
COc1cc(C(O)CN)ccc1O (configuration not stated)	inactive	inactive	inactive	inactive	inactive	inactive	inactive	inactive	inactive	inactive	inactive	inactive	inactive	inactive		inactive	inactive	0.375% (inactive)	inactive	-5.73%
S=C(NC1CCCCC1)N1CCC(c2cnc[nH]2)CC1	inactive	inactive	inactive	inactive	inactive	inactive	inactive		inactive		inactive	inactive	inactive	inactive		inactive	inactive	0.5% (inactive)	inactive	-5.13%
Cc1nccc2c1[nH]c1ccccc12	inactive	inactive	inactive	inactive	inactive		inactive	inactive	inactive	inactive	inactive	inactive	inactive	inactive		inactive	9.2 µM (active)	0.938% (inactive)	inactive	6.29%
C[N+]1(C)C2CCC1CC(OC(=O)C(CO)c1ccccc1)C2 (configuration not stated)	inactive	inactive	inactive	inactive	inactive	inactive	inactive	inactive	inactive	inactive	inactive	inactive	inactive	inactive		inactive	inactive		inactive	9.4% and 1.15%
